The values below come from PubChem BioAssay (NCATS).

Assay [1] in a line: qHTS of pediatric cancer cell lines to identify multiple opportunities for drug repurposing: Primary screen for OHS-50 cells (AID 1347103).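 For activity change, negative = cytotoxic: plate controls were DMSO neutral control for no effect and bortezomib positive control for full effect.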 Note: nearly all actives have a fitted effect of over 40% in size. Note: potency is the fitted concentration of half-maximal effect. The method in brief:
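Cells (500-1,000/well) rested 5 h, then received compounds for 48 h; metabolically active cells were measured by CellTiter-Glo luminescence. Final concentrations spanned up to 46 µM (MIPE, 11-point) or 0.59 nM-46 µM (NPC, 8-point) in primary screens, 11-point in follow-ups.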
For orientation: In qHTS, concentration-response curves come from the screen itself.

Assay [2] can be described thus: qHTS of pediatric cancer cell lines to identify multiple opportunities for drug repurposing: Primary screen for RD cells (AID 1347104).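 For activity change, negative = cytotoxic: plate controls were DMSO for no effect and bortezomib for full effect.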 Note: nearly all actives have a fitted effect of over 55% in size. Note: potency is the fitted concentration of half-maximal effect. The method in brief: (§1)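 Quantitative HTS format: each compound titrated (MIPE 11 points from 0.78 nM, NPC 8 points from 0.59 nM) onto cells plated 5 hours earlier. After 48 h at 37 degrees C, CellTiter-Glo luminescence was recorded.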

A short description of assay [3]: qHTS of pediatric cancer cell lines to identify multiple opportunities for drug repurposing: Primary screen for MG 63 (6-TG R) cells (AID 1347105). For activity change, negative = cytotoxic: % is set by controls: 0 for no effect and ±100 for the full control effect. Note: nearly all actives have a fitted effect of over 50% in size. Note: potency is the fitted concentration of half-maximal effect. An outline of the steps: as §1
Assay [4] in a line: qHTS of pediatric cancer cell lines to identify multiple opportunities for drug repurposing: Primary screen for control Hh wild type fibroblast cells (AID 1347106).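 Note: series mostly up to about 46 µM; % is set by controls: 0 for no effect and ±100 for the full control effect; a drop in luminescence marks cytotoxicity and a rise apparent proliferation; nearly all actives have a fitted effect of over 55% in size.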 An outline of the steps:
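Cells (500-1,000/well) in growth media were settled 5 h at 37 degrees C, then given compounds for 48 h. Viability was read as CellTiter-Glo luminescence. Primary runs used MIPE at 11 points (0.78 nM-46 µM) and NPC at 8 points (0.59 nM-46 µM); follow-ups used 11 points.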

Assay [5] is described as follows: qHTS of pediatric cancer cell lines to identify multiple opportunities for drug repurposing: Primary screen for Rh30 cells (AID 1347107). Note: series mostly up to about 46 µM; % is set by controls: 0 for no effect and ±100 for the full control effect; nearly all actives have a fitted effect of over 75% in size. The method in brief: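 Viability after 48 h compound treatment at 37C, 500-1,000 cells/well, read as ATP luminescence with CellTiter-Glo. Primary screens used 11-point (MIPE, 0.78 nM-46 µM) or 8-point (NPC, 0.59 nM-46 µM) final concentrations; follow-up screens used 11-point dilutions.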

Assay [6] can be described thus: qHTS of pediatric cancer cell lines to identify multiple opportunities for drug repurposing: Primary screen for Rh41 cells (AID 1347108).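 Note: series mostly up to about 46 µM; luminescence drop marks cytotoxic hits; nearly all actives have a fitted effect of over 70% in size.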 The method in brief: as §1

Inconclusive results are not listed. Values without a mark were called inactive. The source made the active and inactive calls. Calls come from the whole dose curve; as a rule, active = well fitted curve in the direction sought with a large enough effect; inconclusive = small, poorly fitted or top-dose-only effect, or another doubt; inactive = no such curve, though single readings can be large; an effect the other way counts as inactive or inconclusive.

For `Cc1coc2ccccc2c1=O`, the Potency entry in assay [1], in assay [2], in assay [3], in assay [4], in assay [5] and in assay [6] was “inactive” each time.
With `COc1c(N2C[C@@H]3CCCN[C@@H]3C2)c(F)cc2c(=O)c(C(=O)O)cn(C3CC3)c12`, the Potency entry in assay [1], in assay [2], in assay [3], in assay [4] and in assay [5] was “inactive” each time.
For the compound `CN1C(=O)CC(C)(c2ccccc2)C1=O` (stereo unspecified), the Potency entry in assay [1], in assay [2], in assay [3], in assay [4] and in assay [5] was “inactive” throughout.
Take `O=C(OCC(COC(=O)c1cccnc1)(COC(=O)c1cccnc1)COC(=O)c1cccnc1)c1cccnc1`: the Potency result in assay [1], in assay [2], in assay [3], in assay [4] and in assay [5] was “inactive” each time.
As to `CC(=O)OCC[N+](C)(C)C`, the Potency result in assay [1], in assay [2], in assay [3], in assay [4], in assay [5] and in assay [6] was “inactive” each time.
As for `CCN(CC)CC(=O)Nc1c(C)cccc1C(=O)OC`, the Potency result in assay [1], in assay [2], in assay [3], in assay [4], in assay [5] and in assay [6] was “inactive” in each case.
For `CC(=O)O[C@@H]1CC2C3CCc4cc(OC(=O)c5ccccc5)ccc4C3CCC2(C)[C@H]1OC(C)=O` (stereo partly specified), the Potency entry in assay [1], in assay [2], in assay [3], in assay [4], in assay [5] and in assay [6] was “inactive” each time.
Consider `C1=CC2C3C=CC(C3)C2C1` (stereo unspecified), for which the Potency result in assay [1], in assay [2], in assay [3], in assay [4] and in assay [5] was “inactive” each time.
For the compound `CC(C)NC(=O)c1ccc(C=O)cc1`, the Potency result in assay [1], in assay [2], in assay [3], in assay [4], in assay [5] and in assay [6] was “inactive” throughout.
As for `Oc1ccccc1`, the Potency entry in assay [1], in assay [2], in assay [3], in assay [4] and in assay [5] was “inactive” in each case.
As for `Cc1oc(=O)oc1COC(=O)[C@@H]1N2C(=O)[C@@H](NC(=O)[C@H](N)c3ccccc3)[C@H]2SC1(C)C`, the Potency entry in assay [1], in assay [2], in assay [3], in assay [4] and in assay [5] was “inactive” each time.
Take `CC(C)C(C)(C)C(C)(C)C(C)(C)S`: the Potency result in assay [1], in assay [2], in assay [3], in assay [4], in assay [5] and in assay [6] was “inactive” each time.
Regarding `CCCCCCCCCCCCCC[N+](C)(C)C`, the Potency is 3.09 µM (active) in assay [1], 11.9 µM (active) in assay [2] and 26.6 µM (active) in assay [3].
With `O=C(O)Cc1ccc(OCCNC[C@H](O)c2ccccc2)cc1`, the Potency result in assay [1], in assay [2], in assay [3], in assay [4] and in assay [5] was “inactive” in each case.
Regarding `CCCCOC(=O)CCCCCCCCC(=O)OCCCC`, the Potency result in assay [1], in assay [2], in assay [3], in assay [4], in assay [5] and in assay [6] was “inactive” throughout.
For `CC(C)NCCCC1(C(N)=O)c2ccccc2-c2ccccc21`, the Potency entry in assay [1], in assay [2], in assay [3], in assay [4] and in assay [5] was “inactive” each time.
In the case of `COC(=O)c1cc(Cl)ccc1OC`, the Potency entry in assay [1], in assay [2], in assay [3], in assay [4], in assay [5] and in assay [6] was “inactive” in each case.
Consider `CCS(=O)(=O)c1ccc(OC)c(C(=O)OC)c1`, for which the Potency result in assay [1], in assay [2], in assay [3], in assay [4] and in assay [5] was “inactive” throughout.
On to `O=C(O)c1ccc(OCCN2CCCCC2)cc1`, for which the Potency result in assay [1], in assay [2], in assay [3], in assay [4], in assay [5] and in assay [6] was “inactive” throughout.
Regarding `CC(=O)O[C@H]1CC[C@@]2(C)C(=CC[C@@H]3[C@@H]2CC[C@]2(C)C(C(C)=O)=CC[C@@H]32)C1`, the Potency result in assay [1], in assay [2], in assay [3], in assay [4], in assay [5] and in assay [6] was “inactive” throughout.
For the compound `NC(=O)C1(N2CCCCC2)CCN(CCCN2c3ccccc3CCc3ccc(Cl)cc32)CC1`, in assay [1], the Potency was 24.6 µM (active).
`CC(C)OP(=O)(CP(=O)(OC(C)C)OC(C)C)OC(C)C`: the Potency result in assay [1], in assay [2], in assay [3], in assay [4] and in assay [5] was “inactive” each time.
Take `N#CSCC(=O)O`: the Potency result in assay [1], in assay [2], in assay [3], in assay [4] and in assay [5] was “inactive” in each case.
Consider `O=C1Nc2ccccc2C1(c1ccc(O)cc1)c1ccc(O)cc1`, for which the Potency in assay [1] was 0.872 µM (active); in assay [3] it was 0.133 µM (active). For the same compound, the Potency entry in assay [2], in assay [4], in assay [5] and in assay [6] was “inactive” in each case.
For the compound `[O-][n+]1cccc(/C(Cl)=N/OC[C@@H](O)CN2CCCCC2)c1`, the Potency entry in assay [1], in assay [2], in assay [3], in assay [4] and in assay [5] was “inactive” each time.
Turning to `O=C(c1cc(O)c(O)c(O)c1)c1ccc(O)c(O)c1O`, the Potency in assay [1] is 24.6 µM (active). The Potency result in assay [2], in assay [3], in assay [4] and in assay [5] was “inactive” each time.
As for `CC(=O)N[C@@H](CCC(N)=O)C(=O)O`, the Potency entry in assay [1], in assay [2], in assay [3], in assay [4] and in assay [5] was “inactive” throughout.
For the compound `O=C(Nc1ccc(Cl)cc1)Nc1ccc(Cl)c(C(F)(F)F)c1`, the figures for the Potency in assay [1] and in assay [2] were 5.5 µM (active) and 11.9 µM (active), respectively.
Turning to `CC1CN(c2cc3c(cc2F)c(=O)c(C(=O)O)cn3-c2ccc(F)cc2F)CCN1` (stereo unspecified), the activity change, negative = cytotoxic is 83% [at 6.18 µM] in assay [1]; -4.55% [at 4.84 µM] in assay [2]; 29.5% [at 4.84 µM] in assay [3]; -8.43% [at 4.84 µM] in assay [4]; 5.93% [at 4.84 µM] in assay [5].
Take `COC(=O)[C@H]1[C@H]2C[C@@H]3c4[nH]c5cc(OC)ccc5c4CCN3C[C@H]2C[C@@H](OC(=O)/C=C/c2ccc(O)c(OC)c2)[C@@H]1OC`: the Potency in assay [1] was 34.7 µM (active).
`COC(=O)/C=C(/C)N`: the Potency entry in assay [1], in assay [2], in assay [3], in assay [4] and in assay [5] was “inactive” each time.
As for `CCCCCCCCCCCCCCCC[N+](C)(C)Cc1ccccc1`, in assay [1], the Potency was 11 µM (active).
On to `O=C(CCCCCCCCC#CI)Oc1ccccc1`, for which the Potency entry in assay [1], in assay [2], in assay [3], in assay [4], in assay [5] and in assay [6] was “inactive” each time.
Consider `CC(=O)OC[C@H]1O[C@@H](OC(C)=O)[C@H](OC(C)=O)[C@@H]1OC(C)=O`, for which the Potency result in assay [1], in assay [2], in assay [3], in assay [4], in assay [5] and in assay [6] was “inactive” each time.
